Sampled rows, rich in hits. Any-hit rate of the full collection: about 12%.
HCV inh – qHTS Assay for Inhibitors of Hepatitis C Virus (HCV); Huh7.5.1 HCVcc-Cre infection, luciferase reporter, 44 h; Potency, µM (doses to about 41.8 µM), for inactives: top-dose activity change, negative = inhibition, usual class: inhibitors; hit rate 3.4% among 340,000; also: % is scaled to controls: 0 for no effect and ±100 for the full control effect
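Seed cells (1,000/well) for 4 h; treat with compound and infect with HCVcc-Cre, moi about 0.5. Incubate 44 h, then detect luciferase activity.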
Pf growth 48h – Primary qHTS for delayed death inhibitors of the malarial parasite plastid, 48 hour incubation; hit rate 5.9% among 310,000; AID 504832, 2011; Potency, µM (doses to about 28.7 µM), without a hit: at the highest dose activity change, negative = inhibition, actives largely listed as inhibitors; P. falciparum luciferase growth in erythrocytes, 48 h; also: % is scaled to controls: 0 for no effect and ±100 for the full control effect
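In quantitative HTS format, infected erythrocytes bearing luciferase-reporter parasites were treated for a single generation at 37 C. Luminescence after adding detection reagent served as the growth measure.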
AMA1 RON2 block – qHTS for Inhibitors of AMA1-RON; Towards Development of Antimalarial Drug Lead: Primary Screen; AlphaScreen AMA1-biotinylated RON2 peptide binding; Potency, µM (series often up to 58.2 µM), for the others: at the highest dose activity change, negative = inhibition, actives largely listed as inhibitors; Plasmodium falciparum AMA1 (3D7) - RON2 peptide interaction; AID 720542, 2013; hit rate 0.2% among 360,000;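 also: 0% = vehicle wells and -100% = peptide control; nearly all actives have a fitted effect of over 45% in size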
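AMA1 (3D7) with his tag at 25 nM final met compounds first, then biotinylated RON2 peptide at 25 nM; detection used donor plus acceptor beads, 10 µg/mL apiece, read by AlphaScreen after 30 min at room temperature.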
Pf growth 96h – Primary qHTS for delayed death inhibitors of the malarial parasite plastid, 96 hour incubation; Potency, µM (highest dose often 28.7 µM), for inactives: top-dose activity change, negative = inhibition, actives largely listed as inhibitors; hit rate 6.9% among 320,000; P. falciparum luciferase reporter growth, 96 h; also: % is scaled to controls: 0 for no effect and ±100 for the full control effect
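P. falciparum expressing integrated firefly luciferase, in erythrocytes at 2% hematocrit, 0.05% parasitemia, incubated with compounds 96 h at 37 C, 5% CO2. Growth inhibition read as loss of luminescence; two-generation exposure targets delayed-death apicoplast inhibitors.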
SARS PLP yeast – qHTS of Yeast-based Assay for SARS-CoV PLP; S. cerevisiae expressing SARS-CoV PLpro, growth rescue; Potency, µM (top dose mostly 32.9 µM), inactives show at the top dose activity, positive = growth rescue, most hits filed as activators; hit rate 0.19% among 330,000; AID 485353, 2010; calls by dose curve; also: 0% is about no effect; nearly all actives have a fitted effect of over 55% in size
NS1 function inh – qHTS Assay for Inhibitors of Influenza NS1 Protein Function; Potency, µM (highest dose often 46.1 µM), without a hit: at the highest dose activity, positive = more growth; hit rate 0.4% among 270,000; AID 2326, 2010; calls by dose curve; also: actives are rising curves; nearly all actives have a fitted effect of over 50% in size
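S. cerevisiae expressing influenza A NS1, grown in glucose, washed, then diluted 1:100 into pH 6.0 -URA galactose medium with 23 nl compound. Growth recovery read as OD600; NS1-free strain serves as control.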
* = called active by the depositor; i = inactive; u = inconclusive; x = no result given; [ ] = dose if it differs, or a comment. Unless noted, calls follow the shape of the dose curve; as a rule, active = well fitted curve in the direction sought with a large enough effect; inconclusive = small, poorly fitted or top-dose-only effect, or another doubt; inactive = no such curve, though single readings can be large; an effect the other way counts as inactive or inconclusive. Potency is read from the fitted curve at half-maximal effect.

SMILES	HCV inh	Pf growth 48h	AMA1 RON2 block	Pf growth 96h	SARS PLP yeast	NS1 function inh
O=C(N/N=C/c1ccc(OC(F)F)cc1OC(F)F)NC1CCCCC1	u	10µM*	5%	u	-10%	x
C=CC(=O)NC(NC(=O)C=C)c1ccccc1F	15%	u	-15%	9.3µM*	0%	-2%
Cc1c(NC(=O)C2CCCN2S(=O)(=O)c2cccc3nsnc23)cccc1C(=O)O (centres undefined)	-2%	x	11%	9.3µM*	7%	-6%
Cc1ccc(C(=O)N2CCN(c3ccc(NC(=S)NC(=O)Cc4ccccc4)cc3)CC2)cc1	u	u	16%	u	2%	u
CCOc1ccc(/C=N/Nc2cc(=O)n(C)c(=O)n2C)cc1	3%	-2%	18%	29%	26%	u
COc1ccc(/C=C(/NC(=O)c2ccco2)C(=O)N2CCCCC2)cc1	5%	-8%	-13%	2%	-6%	8%
Cc1ccc(C(=O)O/N=C(\N)Cc2cccs2)cc1[N+](=O)[O-]	16%	69%	-4%	10µM*	0%	4%
Cc1cccc(OCC(=O)Nc2ccc(N3CCCC3)cc2)c1C	u	10µM*	-14%	28%	0%	18%
COc1ccc(-c2cc(C)no2)cc1S(=O)(=O)N1CCN(c2cccc(C)c2)C(C)C1 (centres undefined)	10µM*	u	-4%	u	-2%	2%
CCCCn1nnnc1NCc1ccc(OC)c(OC)c1OC	16%	33%	0%	-6%	5%	-1%
C[C@@]12CC[C@H](O[C@@H]3O[C@H](CO)[C@@H](O)[C@H](O)[C@@H]3O)C[C@@H]1CC[C@H]1[C@H]2CC[C@@]2(C)[C@@H](C3=CCOC3=O)CC[C@]12O	x	x	x	x	x	8%
CN1/C(=C/c2cccc[n+]2CCO)Sc2ccccc21	-15%	u	-7%	u	0%	-3%
Cc1cc(NS(=O)(=O)c2c(C(=O)N3CCOCC3)c(C)n(C)c2C)ccc1Br	10%	-7%	-6%	52%	2%	-10%
CCN(CC)CCCNC1=C(Cl)C(=O)c2ccccc2C1=O	3.2µM*	u	-14%	u	-1%	-9%
COc1ccc(C(C(=O)NC2CCCCC2)N(CC2CCCO2)C(=O)C2COc3ccccc3O2)cc1OC (centres undefined)	-9%	12µM*	32%	1%	11%	-4%
Cc1ccc2c(c1)N(C(=O)CCC(=O)NCc1cccnc1)CC(C)O2 (centres undefined)	-2%	-9%	12%	13µM*	-10%	-12%
COc1ccc(CCCNC(=O)C2Cc3c(-c4ccc5c(c4)OCO5)ccnc3O2)cc1 (centres undefined)	x	x	-12%	x	x	x
NC(=O)[C@@H]1CCCN1C(=O)c1ccc2nc(Cc3cccc(Cl)c3)oc2c1	-2%	2%	5%	10µM*	-5%	-5%
COc1cccc(NC(=O)NC2CCN(Cc3nnnn3Cc3ccc4c(c3)OCO4)CC2)c1	-9%	u	-6%	u	0%	-42%
COc1ccc(C(=O)OCC(=O)c2ccc(S(=O)(=O)N3CCCCC3)cc2)c(OC)c1	-4%	u	-26%	u	3%	x
Clc1ccc(C(OCCN2CCCCC2)c2ccccc2)cc1 (centres undefined)	u	u	-17%	u	x	x
CCOC(=O)c1sc(NC(=O)CSc2nc3c(c(=O)n2-c2ccc(C)cc2)SCC3)c(C(=O)OCC)c1C	-6%	u	3%	12µM*	-2%	15%
CC1(C)Cc2cccc(Oc3ccc(S(=O)(=O)N4CCCCC4)cn3)c2O1	-17%	13µM*	0%	u	-1%	x
CCN(CC)c1ccc(CNCCc2ccccc2F)cc1	u	-11%	u	9.3µM*	0%	-3%
C=CCN1C=C(C(C)=O)C(=O)CC1	-4%[8.37 µM]	x	-19%	x	x	x
SMILES	HCV inh	Pf growth 48h	AMA1 RON2 block	Pf growth 96h	SARS PLP yeast	NS1 function inh
COc1cccc(CNS(=O)(=O)c2ccc3c(c2)CC(C)N3C(=O)C2CC2)c1 (centres undefined)	u	4%	1%	10%	2%	-10%
Cc1ccc(S(=O)(=O)n2nc(OC(=O)c3c(-c4ccccc4Cl)noc3C)cc2N)cc1	9%	11%	-13%	2.1µM*	5%	18%
CSc1ccccc1NC(=O)C1CC(c2ccccc2Cl)=NO1 (centres undefined)	-5%	19%	3%	u	-8%	5%
O=C1c2cccc3cccc(c23)C(=O)N1CCN1CCN(C(=S)Nc2ccc(Cl)cc2)CC1	-14%	28%	1%	238%	17%	12%
CN(C)c1ccc(/C=C(/NC(=O)c2ccccc2)C(=O)N2CCCC2)cc1	35%	15%	-11%	7%	-1%	5%
CC(C)C(NC(=O)c1ccc(C(C)(C)C)cc1)C(=O)NCC(c1ccccc1)N(C)C (centres undefined)	-28%	u	-3%	u	0%	-3%
Cc1cccc(CC2CC(=O)N(c3ccccc3)C2=O)c1 (centres undefined)	14%	-27%	3%	22%	6%	-4%
Cc1ccc(S(=O)(=O)N2CCCC(c3nc4c(nnn4Cc4ccc5c(c4)OCCO5)c(=O)[nH]3)C2)cc1 (centres undefined)	-4%	u	0%	u	-3%	17%
O=S(=O)(c1ccc(Oc2ccc(Br)cc2F)nc1)N1CCCCC1	25µM*	14%	10%	u	5%	-6%
C=CCSC1=C(C#N)C(c2ccc(OCC)cc2)CC(=O)N1 (centres undefined)	-2%	x	14%	7.4µM*	1%	-6%
COc1ccc(C(=O)NNC(=O)C(Cc2ccc(O)cc2)NC(=O)c2ccccc2NC(=O)c2ccc(OC)cc2)cc1 (centres undefined)	u	u	87%	61%	19%	7%
Cc1ccc(-n2c(C)cc3c2CCCC3=O)cc1	3%	10µM*	-3%	-1%	-4%	-2%
CC(=O)O[C@H]1C(=O)[C@@]2(C)C([C@H](OC(=O)c3ccccc3)[C@]3(O)C[C@H](OC(=O)[C@H](O)[C@@H](NC(=O)c4ccccc4)c4ccccc4)C(C)=C1C3(C)C)[C@]1(OC(C)=O)CO[C@@H]1C[C@H]2O (some centres undefined)	u	u	-12%	u	-2%	-9%
Cc1ccc(-c2cc3c(N=O)c4ccccc4c-3n[nH]2)cc1	14%	138%	-5%	i	-3%	x
COc1cc(NC(=O)c2ccc(Cl)cc2Cl)ccc1NC(=O)c1cccs1	u	40%	-5%	44%	0%	-48%
CCN(C(=O)c1ccc2c(SCC(=O)O)c3c(nc2c1)CCC3)c1cc(Cl)ccc1OC	18%	u	1%	58%	10%	21%
COc1ccc(-n2c(/C=C/c3ccc(O)c(O)c3)nc3ccccc3c2=O)cc1	u	5.2µM*	6%	2.3µM*	0%	-17%
